PubChem BioAssay (Tox21)
Inconclusive results are not listed. A call without a number means that no potency is given here. Unmarked numbers belong to inactive results. The source made the active and inactive calls. Calls come from the whole dose curve; as a rule, active = well fitted inhibition curve with a large enough effect in the repeat runs; inconclusive = weak or mixed curves; inactive = no such curve, though single readings can be large or run the other way.

assay: qHTS assay to identify small molecule antagonists of the estrogen related receptor (ERR) signaling pathway from Tox21 library (AID 1224848); details: ERR reporter cell line, luciferase antagonist mode, 18 h; series mostly up to 92.4 µM; note: nearly all actives have a fitted effect of over 50% in size
From the text: U.S. Tox21 Program National Center for Advancing Translational Sciences [NCATS] NIH Chemical Genomics Center [NCGC] U.S. Environmental Protection Agency [EPA] National Institutes of Environmental Health Sciences [NIEHS] National Toxicology Program [NTP] U.S. Food and Drug Administration [FDA] Tox21 Assay Overview: Estrogen related receptors (ERRs), the first orphan nuclear receptors discovered, play an important role in the control of cellular energy metabolism. ERRs are required for high-energy production in response to the environmental challenges. ERR-alpha was also identified as an adverse marker for breast cancer progression; ERR-alpha-positive tumors have a poor prognosis. To screen and to identify environmental compounds that perturb the ERR signaling pathways could provide valuable information for potential therapeutic or preventive measures in the treatment of metabolic disease. For identifying ERR antagonists, ERR cell line (provided by NTP) has been used to screen Tox21 10K library.
Tox21 Assay Protocol Summary: The ERR cells were dispensed at 2,000 cells/5 ul/well in 1536-well white plates using a Multidrop dispenser. After the assay plates were incubated at a 37 C/5% CO2 incubator for 6 hours, 23 nL of compounds dissolved in DMSO, positive and negative controls or DMSO only was transferred to the assay plate by a pin tool. The plates were incubated at 37 C for 18 hours. 4 ul/well of One-Glo reagent was added into the assay plates using a Flying Reagent Dispenser. After 30-minute incubation at room temperature, the luminescence intensity in the plates was measured using a ViewLux plate reader.

Compound	Potency	activity, negative = inhibition
Cn1c(N)c(N=O)c(=O)n(C)c1=O	inactive	–
NS(=O)(=O)c1cc(C(=O)NN2C[C@H]3[C@H]4CCC(C4)[C@H]3C2)ccc1Cl	inactive	–
NC(=O)Nc1ccccc1	inactive	–
N=C(N)c1ccc(OCCCOc2ccc(C(=N)N)cc2)cc1	inactive	–
CCn1ccnc1CC1COc2ccccc2O1 (stereo not given)	inactive	–
O=Cc1cccc([N+](=O)[O-])c1	inactive	–
CN1N=C(C(N)=O)CCC1=O	inactive	–
COc1ccc2c(c1)CCCC2=O	inactive	–
Cc1c(O)cccc1O	inactive	–
CCC=O	inactive	–
C/C=C(\C)C#N	inactive	–
O=[N+]([O-])c1ccc(F)cc1F	inactive	–
CCC(C)C1CCCCC1=O (stereo not given)	inactive	–
CCOC(=O)c1ccc(C)cc1	inactive	–
C=C[Si](OC(=C)C)(OC(=C)C)OC(=C)C	inactive	–
CCCCCOC(=O)CCCCC	inactive	–
COCCCOCCCOC	inactive	–
CC(C)(CC(=O)O)C(=O)O	inactive	–
CCOC(=O)c1c(C)n(C)c2ccc(O)cc12	inactive	–
CN1CCN(c2cc3c(cc2F)c(=O)c(C(=O)O)cn3-c2ccc(F)cc2)CC1	inactive	–

Compound	Potency	activity, negative = inhibition
CC/C=C\CC/C=C/CO	inactive	–
O=C(O)CNC(=O)c1ccc([N+](=O)[O-])cc1	inactive	–
Cc1ccc(C#N)cc1	inactive	–
CCCCOCCOCCOCCCC	inactive	–
COC(=O)[C@@H](N)Cc1ccc(O)c(O)c1	inactive	–
CC1=CC(C)C(C=O)CC1 (stereo not given)	inactive	–
CC(C)NC(=O)NC(C)C	inactive	–
COC(=O)c1c(Cl)c(Cl)c(C(=O)OC)c(Cl)c1Cl	inactive	–
c1ccc(CC2=NCCN2)cc1	inactive	–
CN(C)CCCSc1ccccc1NC(=O)/C=C/c1ccccc1	inactive	–
Cc1cccn2c(=O)c(-c3nnn[nH]3)cnc12	–	7.1% [at 19 µM]
NS(=O)(=O)c1ccccc1Cl	inactive	–
CCS(=O)(=O)c1ccc(OC)c(C(=O)OC)c1	inactive	–
Cc1cccc(C)c1NC(=O)C(C)N (stereo not given)	inactive	–
Cc1ccc(Cl)cc1Cl	inactive	–
CCOC(=O)[C@H](CCc1ccccc1)N[C@@H](C)C(=O)N1[C@H](C(=O)O)C[C@@H]2CCC[C@@H]21	inactive	–
CCCCC(CC)COC(=O)c1ccccc1O (stereo not given)	inactive	–
CN(C(=O)c1c(O)c2ccccc2n(C)c1=O)c1ccccc1	inactive	–
O=C1CC2CC1C1CCCC21 (stereo not given)	inactive	–
COc1c(N2C[C@@H]3CCCN[C@@H]3C2)c(F)cc2c(=O)c(C(=O)O)cn(C3CC3)c12	inactive	–
